The record followed here is PubChem BioAssay (Tox21).

Records with an inconclusive call do not appear. Active and inactive are the calls of the source. Unless noted, calls follow the shape of the dose curve; as a rule, active = well fitted curve in the direction sought with a large enough effect in the repeat runs; inconclusive = weak or mixed curves; inactive = no such curve, though single readings can be large; an effect the other way counts as inactive or inconclusive.

Assay [1] deals with thyroid hormone receptor (rat, GH3 cells). Put plainly: qHTS assay to identify small molecule agonists of the thyroid receptor (TR) signaling pathway (AID 743066; calls by dose curve).
Assay [2] has as its target Estrogen receptor (Homo sapiens) (UniProt P03372). Put plainly: qHTS assay to identify small molecule antagonists of the estrogen receptor alpha (ER-alpha) signaling pathway (AID 743069; active = well fitted curve in the direction sought with a large enough effect in the signal ratio in the repeat runs, not every such curve was filed as active; the % refers to the signal ratio). The procedure, abridged:
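Estradiol-stimulated ER-alpha-UAS-bla HEK293 cells, 18 hr compound exposure at 37C. LiveBLAzer B/G substrate, 2 hr RT, fluorescence read.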

Assay [3] is described as follows: qHTS assay to identify small molecule antagonists of the estrogen receptor alpha (ER-alpha) signaling pathway - cell viability counter screen (AID 743074; calls by dose curve;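 also: HEK293 cells carrying ER-alpha-UAS-bla reporter stimulated with 17beta-estradiol; nearly all actives have a fitted effect of over 45% in size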). (Quantitative high-throughput screening tests each substance at several concentrations.)
The target in assay [4] is Estrogen receptor (Homo sapiens) (UniProt P03372). Put plainly: qHTS assay to identify small molecule agonists of the estrogen receptor alpha (ER-alpha) signaling pathway (AID 743075; calls by dose curve;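 also: HEK293 GripTite cells with ER-alpha and UAS-driven beta-lactamase reporter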).
Sequence of Estrogen receptor (Homo sapiens) (P03372 whole entry, looked up): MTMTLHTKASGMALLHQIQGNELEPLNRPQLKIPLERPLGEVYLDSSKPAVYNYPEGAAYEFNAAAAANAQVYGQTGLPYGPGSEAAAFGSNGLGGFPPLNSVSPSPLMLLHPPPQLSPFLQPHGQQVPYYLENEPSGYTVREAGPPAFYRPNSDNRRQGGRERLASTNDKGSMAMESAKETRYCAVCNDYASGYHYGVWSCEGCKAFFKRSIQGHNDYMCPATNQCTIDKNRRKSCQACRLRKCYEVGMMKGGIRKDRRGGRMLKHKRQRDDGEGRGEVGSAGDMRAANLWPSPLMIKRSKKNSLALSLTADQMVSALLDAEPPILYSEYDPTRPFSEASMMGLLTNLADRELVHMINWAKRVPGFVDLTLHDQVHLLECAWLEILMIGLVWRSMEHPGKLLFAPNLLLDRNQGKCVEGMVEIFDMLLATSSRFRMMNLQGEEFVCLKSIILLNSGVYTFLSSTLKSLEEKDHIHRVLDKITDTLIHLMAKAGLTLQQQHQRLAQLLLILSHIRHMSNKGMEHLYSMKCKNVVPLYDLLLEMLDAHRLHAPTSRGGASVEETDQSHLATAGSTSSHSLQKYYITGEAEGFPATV
For assay [5] the target is unchanged. Put plainly: qHTS assay to identify small molecule agonists of the estrogen receptor alpha (ER-alpha) signaling pathway using the BG1 cell line (AID 743079). Also: nearly all actives have a fitted effect of over 20% in size. Also: potency is read from the fitted curve at half-maximal effect.
A short description of assay [6]: qHTS assay to identify small molecule antagonists of the estrogen receptor alpha (ER-alpha) signaling pathway using the BG1 cell line (AID 743080; calls by dose curve; also: nearly all actives have a fitted effect of over 25% in size; also: potency is read from the fitted curve at half-maximal effect). The procedure, abridged: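 Antagonist mode: compounds in DMSO were pinned onto BG1-Luc-4E2 cells alongside 17beta-estradiol agonist, incubated 21.5 h, and ERE-driven luciferase measured with ONE-Glo. Cytotoxicity was multiplexed using CellTiter-Fluor fluorescence.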

Assay [7] is described as follows: qHTS assay to identify small molecule antagonists of the estrogen receptor alpha (ER-alpha) signaling pathway using the BG1 cell line - cell viability counter screen (AID 743081).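 Also: compound given together with 17beta-estradiol as the ER stimulus; series mostly up to about 70 µM; nearly all actives have a fitted effect of over 45% in size.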
The target of a further assay is Aromatase (Homo sapiens) (UniProt P11511). Briefly: qHTS assay to identify aromatase inhibitors (AID 743083). Also: series mostly up to about 70 µM; nearly all actives have a fitted effect of over 55% in size.
Sequence of Aromatase (Homo sapiens) (P11511 whole entry, looked up): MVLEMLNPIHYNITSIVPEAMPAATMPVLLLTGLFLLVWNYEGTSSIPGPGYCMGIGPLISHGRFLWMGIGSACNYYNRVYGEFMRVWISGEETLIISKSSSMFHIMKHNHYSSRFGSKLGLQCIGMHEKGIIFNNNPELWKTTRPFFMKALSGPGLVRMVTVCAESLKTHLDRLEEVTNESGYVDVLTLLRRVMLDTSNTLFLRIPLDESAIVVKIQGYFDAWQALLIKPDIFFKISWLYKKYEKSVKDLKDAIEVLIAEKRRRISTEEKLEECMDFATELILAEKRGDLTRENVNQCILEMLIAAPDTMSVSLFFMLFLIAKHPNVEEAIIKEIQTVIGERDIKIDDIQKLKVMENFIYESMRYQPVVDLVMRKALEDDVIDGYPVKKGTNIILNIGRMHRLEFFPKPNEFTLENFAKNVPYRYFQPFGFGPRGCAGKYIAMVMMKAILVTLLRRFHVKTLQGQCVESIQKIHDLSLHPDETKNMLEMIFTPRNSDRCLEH
Assay [8] is described as follows: qHTS assay to identify aromatase inhibitors - cell viability counter screen (AID 743084).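 Also: cells stimulated with testosterone during compound exposure; nearly all actives have a fitted effect of over 55% in size.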

With `O=C(O)Cc1c(Cl)ccc(Cl)c1Cl`, the Potency entry (in assay [1]; in assay [3]; in [4]; in assay [5]; in assay [6]; in the assay with Aromatase (Homo sapiens)) was “inactive” throughout. Moreover, the outcome in [2], in [7] and in assay [8] was inactive.
As for `CC(C)(O)CCCC1=CCC(C=O)CC1` (configuration not stated), the Potency result (in assay [1]; in [3]; in assay [4]; in assay [6]; with Aromatase (Homo sapiens)) was “inactive” throughout. The result in [2], in assay [7] and in [8] was inactive. In assay [5], the Potency is 58.1 µM (active).
Consider `Cc1nc2ccc(Cl)cc2[nH]1`, for which the Potency result (in [1]; in assay [3]; in [4]; in assay [5]; in assay [6]; with Aromatase (Homo sapiens)) was “inactive” throughout. Further, the result in [2], in assay [7] and in assay [8] was inactive.
As for `CCO/C=C1\N=C(c2ccccc2)OC1=O`, the Potency result (in [1]; in assay [3]; with Aromatase (Homo sapiens)) was “inactive” throughout. In addition, the compound was called inactive in assay [7] and in assay [8].
For `CCOC(=O)[C@H](CCc1ccccc1)N[C@H]1CS[C@H](c2cccs2)CN(CC(=O)O)C1=O`, the Potency entry (in [1]; in assay [3]; in assay [4]; in assay [5]; in assay [6]; with Aromatase (Homo sapiens)) was “inactive” each time. For the same compound, the result in [2], in [7] and in [8] was inactive.
Turning to `CCNC(=O)C(C)OC(=O)Nc1ccccc1` (configuration not stated), the Potency result (in assay [1]; in assay [3]; in assay [4]; in [5]; in assay [6]; with Aromatase (Homo sapiens)) was “inactive” in each case. Also, the call in assay [2], in assay [7] and in assay [8] was inactive.
On to `CCCCN=C(N)N=C(N)N`, for which the Potency result (in assay [1]; in [3]; in assay [4]; in assay [5]; in the assay with Aromatase (Homo sapiens)) was “inactive” throughout. Besides, the Potency in [6] was 16.8 µM (active). Further, the compound was classed as inactive in assay [7] and in [8].
Take `Cc1ccc(S(=O)(=O)NC(=O)NN2CC3CCCC3C2)cc1` (configuration not stated): the Potency entry (in [1]; in assay [3]; in assay [4]; in [5]; in [6]; in the assay with Aromatase (Homo sapiens)) was “inactive” in each case. Also, the compound was classed as inactive in assay [7] and in assay [8].
With `CC(=O)OC/C=C(/C)CCC=C(C)C`, the Potency entry (in assay [1]; in assay [3]; in [4]; in assay [5]; in assay [6]; with Aromatase (Homo sapiens)) was “inactive” each time. Further, the call in assay [2], in [7] and in assay [8] was inactive.
For `C=CC(C)(CCC=C(C)C)OC(=O)C(C)C` (configuration not stated), the Potency result (in [1]; in [3]; in assay [4]; in assay [5]; in assay [6]; with Aromatase (Homo sapiens)) was “inactive” in each case. For the same compound, the call in [2], in assay [7] and in assay [8] was inactive.
As to `O=S(=O)(O)CC(O)CCl` (configuration not stated), the Potency result (in assay [1]; in [3]; in assay [4]; in assay [5]; in assay [6]; in the assay with Aromatase (Homo sapiens)) was “inactive” throughout. Also, the compound was called inactive in assay [2], in [7] and in [8].
For the compound `N#Cc1ccccc1C#N`, the Potency result (in [1]; in [3]; in assay [4]; in assay [5]; in [6]; in the assay with Aromatase (Homo sapiens)) was “inactive” each time. Further, the compound was called inactive in assay [2], in assay [7] and in assay [8].
On to `CC[C@@]1(c2ccccc2)NC(=O)N(C)C1=O`, for which the Potency entry (in assay [1]; in [3]; in assay [4]; in assay [5]; in assay [6]; with Aromatase (Homo sapiens)) was “inactive” each time. In addition, the outcome in assay [2], in assay [7] and in assay [8] was inactive.
Consider `CSC(=O)c1cccc2nnsc12`, for which the Potency result (in assay [1]; in assay [3]; in [4]; in assay [5]; in assay [6]; in the assay with Aromatase (Homo sapiens)) was “inactive” throughout. For the same compound, the compound was classed as inactive in [7] and in assay [8].
Take `C[n+]1ccccc1/C=N/O`: the Potency entry (in [1]; in assay [3]; in assay [4]; in assay [5]; in assay [6]; with Aromatase (Homo sapiens)) was “inactive” each time. Besides, the call in assay [2], in assay [7] and in [8] was inactive.
As for `CC(C)(C)c1ccc(N)cc1`, the Potency result (in assay [1]; in [3]; in assay [4]; in assay [6]; with Aromatase (Homo sapiens)) was “inactive” in each case. Besides, the compound was classed as inactive in assay [2], in assay [7] and in [8].
In the case of `C=COCCCCO`, the Potency entry (in assay [1]; in [3]; in [4]; in assay [5]; in assay [6]; with Aromatase (Homo sapiens)) was “inactive” each time. Also, the compound was classed as inactive in assay [2], in [7] and in [8].
Turning to `COCc1nnc(-c2ccc[n+]([O-])c2)n1-c1c(Cl)c(Cl)cc2[nH]c(=O)c(=O)[nH]c12`, the Potency entry (in [1]; in assay [3]; in assay [4]; in assay [6]; with Aromatase (Homo sapiens)) was “inactive” throughout. In addition, the call in assay [7] and in assay [8] was inactive.
For the compound `O=C1Nc2ccccc2C1=O`, the Potency result (in assay [1]; in assay [3]; with Aromatase (Homo sapiens)) was “inactive” throughout. Besides, the compound was classed as inactive in assay [7] and in assay [8].
Take `O=C(O)CCC(=O)Nc1ccc(S(=O)(=O)Nc2nccs2)cc1`: the Potency entry (in assay [1]; in assay [3]; with Aromatase (Homo sapiens)) was “inactive” in each case. In addition, the compound was classed as inactive in assay [7] and in [8].
With `COC(C)(C)CC(C)=O`, the Potency entry (in assay [1]; in assay [3]; with Aromatase (Homo sapiens)) was “inactive” each time. In addition, the compound was classed as inactive in assay [7] and in assay [8].
For `O=CN1CCCCC1`, the result in assay [2], in assay [7] and in [8] was inactive. For the same compound, the Potency result (in assay [3]; in assay [4]; in assay [5]; in assay [6]; with Aromatase (Homo sapiens)) was “inactive” each time.
Turning to `CC(=O)Oc1ccc(C(C)=O)cc1`, the Potency entry (in [1]; in [4]; in [5]; in [6]; with Aromatase (Homo sapiens)) was “inactive” in each case. The compound was classed as inactive in assay [7] and in assay [8].
